# Experimental data published in paper PMC5540273 (PLoS ONE, 2017).
# 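Further: kd values determined as follow-up on hits from a single-replicate KINOMEscan panel screen.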
structure (smiles),measurement,setting,value
CC(C)(C)OC(=O)NC1CCCN(c2cc(-c3ccc4c(N)n[nH]c4c3)nc(N)n2)C1 (stereo not shown) [GSK2286096],Kd,DYRK2,0.44 µM
FC(F)(F)c1ccc(-c2cc(-c3c[nH]nc3-c3ccccn3)ccn2)cc1 [GW599550],Kd,EIF2AK1,> 10 µM
Clc1cccc(-c2nc(Nc3ccncc3)c3ccccc3n2)c1 [GW873004],Kd,EPHA1,> 10 µM
CCC(CC)(CC)n1cnc2c(N)ncnc21 [SKF-97620],Kd,EPHA2,> 10 µM
O=C(Nc1n[nH]c2nc(-c3ccco3)c(Br)cc12)c1ccc(CN2CCCC2)cc1.O=C(O)[C@H](O)[C@@H](O)C(=O)O [SB-742352],Kd,EPHA4,> 10 µM
same,Kd,EPHA6,> 10 µM
FC(F)(F)c1ccc(-c2nn3ncccc3c2-c2ccnc(Nc3cccc(C(F)(F)F)c3)n2)cc1 [GW828205],Kd,EPHA4,> 10 µM
